# Results taken from PubChem BioAssay AID504834 (National Center for Advancing Translational Sciences (NCATS), 2011).
# About 22,000 (6.9%) of roughly 320,000 compounds were called active. Another 27% or so got no clear call; they are omitted. The sample holds actives, similar compounds and a random draw of the others, so the mix is not that of the screen. A number with no mark means an inactive call. Calls come from the whole dose curve; as a rule, active = well fitted inhibition curve with a large enough effect; inconclusive = small, poorly fitted or top-dose-only effect, or another doubt; inactive = no such curve, though single readings can be large or run the other way.
# Experiment: Primary qHTS for delayed death inhibitors of the malarial parasite plastid, 96 hour incubation
# Settings: P. falciparum luciferase reporter growth; series mostly up to 28.7 µM; activity change, negative = inhibition: at the top concentration
# In short: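 96 h incubation, 37 C, 5% CO2, of luciferase-reporter P. falciparum-infected RBCs (2% hematocrit, 0.05% parasitemia final) with test compounds; endpoint luminescence.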
# % is set by controls: 0 for no effect and ±100 for the full control effect; potency is the fitted concentration of half-maximal effect.
SMILES,"activity change, negative = inhibition [%]",Potency
CCOC(=O)c1sc(N)c(C#N)c1COC(=O)C1=COCCO1,0,–
C=C(C)c1cccc(C(C)(C)NC(=O)NCCN(CC)CC)c1,–,4.15 µM (active)
Cc1cc(=O)oc2cc(OC(C)C(=O)Nc3ccc(N4CCOCC4)cc3)ccc12 (stereo unspecified),2.35,–
O=c1c2ccccc2nc(-c2ccco2)n1-c1ccc(Br)cn1,15.4,–
O=C(Nc1ccc(F)cc1)C1CCCN(S(=O)(=O)c2ccc(-n3cnnn3)cc2)C1 (stereo unspecified),54,–
CC(C)=N/N=C1/NC(=O)C(Cc2ccccc2)S1 (stereo unspecified),252,–
CC1(C)O[C@@H]2[C@H](O1)[C@@H](COS(=O)(=O)O)O[C@H]2n1cnc2c(=O)[nH]cnc21,34.3,–
Cc1ccc(S(=O)(=O)NCC(=O)N2CCOCCOCCOCCOCC2)cc1,12.9,–
CCOc1ccc(N/C=C/C(=O)c2ccccc2)cc1,84.5,–
Cc1nc(C(=O)Nc2ccc(Cl)cc2)sc1C1(C)CC(c2ccccc2)=NO1 (stereo unspecified),-1.05,–
Cn1c(=O)c2c(n(Cc3ccccc3)c1=O)NC(=O)C2CC(=O)N1CCc2ccccc2C1 (stereo unspecified),–,11.7 µM (active)
COCCn1c(C)cc(C(=O)COC(=O)CNC(=O)c2ccco2)c1C,-4.29,–
Cc1ccc(NC(=O)NCC(c2cccnc2)N2CCOCC2)cc1 (stereo unspecified),11.9,–
O=C(Nc1cccc(-c2cscn2)c1)C1CCN(Cc2ccsc2)CC1,-16.1,–
NC(=O)c1nsc(C(=O)N(CCCN2CCOCC2)C(C(=O)NC2CCCCC2)c2ccc(Cl)cc2)c1N (stereo unspecified),4.88,–
O=C(c1ccccc1)N1CCN(C(=O)c2cc3nc(-c4ccccc4)cc(C(F)(F)F)n3n2)CC1,-1.61,–

SMILES,"activity change, negative = inhibition [%]",Potency
COC(=O)c1ccc(CSc2nnc(NC(C)C)s2)cc1,-3.42,–
CCc1cc(C(=O)Nc2nnc(C3CC3)s2)sc1C,31,–
Cc1cc(C)nc(N2CCC(C(=O)Nc3ccc4c(c3)OCCO4)CC2)n1,–,9.28 µM (active)
Cc1ccccc1NC(=O)c1cc(S(=O)(=O)Nc2cccc(C(=O)O)c2)ccc1Cl,0,–
Cc1ccccc1NC(=O)Cc1nc(COC(=O)c2ccc(C(F)(F)F)cc2)cs1,19.2,–
O=C(COC(=O)CCOc1ccccc1)Nc1cc(S(=O)(=O)N2CCCCC2)ccc1Cl,12.7,–
Cc1cccc(N(C)C(=O)c2cc(S(=O)(=O)N3CCCCC3)c[nH]2)c1,-0.248,–
COc1ccc(C)cc1Nc1n[n+](-c2ccccc2)c(-c2cccc(Cl)c2Cl)s1,–,13.1 µM (active)
CCn1ccnc1CNC(=O)CC1C(=O)NCCN1Cc1ccc(F)cc1Cl (stereo unspecified),-5.79,–
Cc1c(C=O)c2ccccc2n1CCOc1ccccc1,13.8,–
Cc1ccc(NS(=O)(=O)c2ccc3c(c2)n(C)c(=O)c(=O)n3C)c(C)c1,23,–
COc1ccc(S(=O)(=O)NCC(c2ccco2)N2CCOCC2)cc1 (stereo unspecified),1.25,–
CC(C)(C)n1nnnc1C(c1ccccc1F)N1CCN(C(=O)c2ccco2)CC1 (stereo unspecified),-20.3,–
CC(=O)Nc1sc2c(c1C(c1cccc(F)c1)N1CCN(CCO)CC1)CCCC2 (stereo unspecified),–,7.38 µM (active)
C#Cc1ccc([C@@H]2C=C(C(=O)O)O[C@H](OCCCCO)C2)cc1,60.2,–
